In the supplement of paper PMC11417369:
± gives the standard deviation of the averaged measurements. Whole data set: some 25,000 sequences, median “ln(normalized median fluorescence intensity)” near 10, cut for the highest 2% near 12. What follows is part of a selection rich in the highest values, with near analogues and random picks from the rest.

The sequences below were run on PfAP2-G AP2 domain (GST-tagged) (assay: gcPBM binding intensity (ln(normalized median fluorescence intensity)); higher = stronger DNA binding).
Summary of the method: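 Alexa488 anti-GST antibody, scanned at 488 nm, detected GST-tagged P. falciparum DNA-binding domains that had been expressed in E. coli and incubated for 1 h on an Agilent 4 × 180k array. The array carried primer-extended double-stranded 36-bp intergenic genomic probes and negative controls. Binding intensity is the highest Masliner-normalised natural-log median intensity across replicate spots of either orientation of each probe.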
With “ATATATTGAACATATTGTACATTTTGTTAATATTTT [XGTACX_site7622]” the “gcPBM binding intensity (ln)” value was 10.7 ± 0.43.
In the case of “TAAAATATTACGTGTACACATAAATAAAAATAAAAA [CACACA_site5066]”, the “gcPBM binding intensity (ln)” value is reported as 11.8 ± 0.92.
For “ATTTAAGGGGTGTATGCACACGACTATTCCGTATGA [CACACA_site4738]”, the “gcPBM binding intensity (ln)” value was 10.23 ± 0.092.
For “TATATTTATTTATTCTGTACTGAAGACAGTTATGTA [XGTACX_site8857]”, the “gcPBM binding intensity (ln)” value was 10.8 ± 0.58.
With “TAATAAATAAGACACACACACATATATATATATTAT [CACACA_site1389]” the “gcPBM binding intensity (ln)” value was 10.01 ± 0.042.
For “AAAAAAAAATAAAAAAGTACAGGTAAATATATATAT [XGTACX_site5812]”, the “gcPBM binding intensity (ln)” value was 11.5 ± 1.2.
In the case of “AAAGATAAAATATTATGTACATATATATATATATAT [XGTACX_site5079]”, the “gcPBM binding intensity (ln)” value is reported as 11.1 ± 0.56.
For “AAATAAAATTTTATGTGTACGCAAAAAGTTGTAAGC [XGTACX_site8911]”, the “gcPBM binding intensity (ln)” value was 11.9 ± 1.3.
With “TTATTTTTAACGTACGCACACATATAAATATATTTA [CACACA_site1976]” the “gcPBM binding intensity (ln)” value was 11.5 ± 0.97.
In the case of “AATATTTTTAATTAATGTACATATTTATTATATAAA [XGTACX_site5112]”, the “gcPBM binding intensity (ln)” value is reported as 11.2 ± 0.76.
With “AAATCATATTCTTATTTTATTTTTTTTATTTTTTAT [XGTACX_negctrl_site166]” the “gcPBM binding intensity (ln)” value was 9.55 ± 0.17.
For “CATTTTATTTTAATATGTACTTAAAGAAAAAAAATT [XGTACX_site7670]”, the “gcPBM binding intensity (ln)” value was 11.2 ± 0.82.
For “TGTTCTAATATTTGTTGTACATTTACATTTCTCTCT [XGTACX_site2585]”, the “gcPBM binding intensity (ln)” value was 11.1 ± 0.56.
With “AAATATAATTAATGATGTACACTTATAGATATTGAT [XGTACX_site8435]” the “gcPBM binding intensity (ln)” value was 11.4 ± 0.68.
For “TTTATTATTTTTAGGAGTACACAAAATAAAACAAAT [XGTACX_site8841]”, the “gcPBM binding intensity (ln)” value was 11.6 ± 1.
With “ACAATATAGATTAAAAGTACAAATAGTAAATTATAT [XGTACX_site3165]” the “gcPBM binding intensity (ln)” value was 11.2 ± 0.71.
In the case of “TATATATATTATATATGTACATATATTTTTTTTTTT [XGTACX_site127]”, the “gcPBM binding intensity (ln)” value is reported as 11.2 ± 0.81.
For “AAAAAAAAAAAAAAAACACACAATAAAGTAAAATTT [CACACA_site135]”, the “gcPBM binding intensity (ln)” value was 10.15 ± 0.049.
In the case of “TAGTAGTTATCATTAACATGCAATAATATTATTTAA [TGCATGCA_site178]”, the “gcPBM binding intensity (ln)” value is reported as 9.635 ± 0.035.
For “TTGTAATATCTTGTCACACATATATATATATATATA [CACACA_site4937]”, the “gcPBM binding intensity (ln)” value was 10.1 ± 0.26.
With “AAGATTAAACATTGCACACAGAAATATATTTTCTAT [CACACA_site2374]” the “gcPBM binding intensity (ln)” value was 9.91 ± 0.099.
“CAATAAAAATTAAAATGTACAAATAAATATAAATAT [XGTACX_site7265]” was tested, and the “gcPBM binding intensity (ln)” value was 10.8 ± 0.29.
In the case of “AGGTGCAAAAATAAAACATGCAAAAATAAAAATGAA [TGCATGCA_site502]”, the “gcPBM binding intensity (ln)” value is reported as 10.07 ± 0.028.
With “ATTAAAAAAAAAAAAAAAAAACAAAAAAAAAAAAAA [CACACA_negctrl_site1187]” the “gcPBM binding intensity (ln)” value was 9.62.
In the case of “ATAATAATATGTGGGTGTACATATACACATATATAT [XGTACX_site4356]”, the “gcPBM binding intensity (ln)” value is reported as 11.3 ± 0.71.
In the case of “AATAAATAAATAAATAAAACAAAGGGATTACATACA [TGCATGCA_negctrl_site513]”, the “gcPBM binding intensity (ln)” value is reported as 9.84 ± 0.11.
For “CAAATGGTAAATGAAAGTACAAATTGTTTTGATTAA [XGTACX_site1536]”, the “gcPBM binding intensity (ln)” value was 10.8 ± 0.4.
With “TATATATAAAGGTGTACACATATATATATATCTGTA [CACACA_site5311]” the “gcPBM binding intensity (ln)” value was 11.7 ± 0.98.
In the case of “TATCATATATGAAGGTGTACGATTTATTATATAAAT [XGTACX_site7010]”, the “gcPBM binding intensity (ln)” value is reported as 11.4 ± 0.95.
“TTACATATTTTTTAACGTACATAAATATATATGTAT [XGTACX_site8406]” was tested, and the “gcPBM binding intensity (ln)” value was 11.4 ± 0.79.
In the case of “CTTCCTATATTTTACTGTACTTTTTTTTTTTTTTTT [XGTACX_site4016]”, the “gcPBM binding intensity (ln)” value is reported as 11.7 ± 0.98.
For “TTTCAAAGGAAATGGTGTACACAATTTTTCCTTTTT [XGTACX_site2340]”, the “gcPBM binding intensity (ln)” value was 11.7 ± 0.88.
“ACTATTTTAAAAATATGTACATACGTTGTAATTTAA [XGTACX_site7999]” was tested, and the “gcPBM binding intensity (ln)” value was 11.4 ± 0.83.
With “AATTATATATTATCATGTACAAATATAGTAATACAA [XGTACX_site6845]” the “gcPBM binding intensity (ln)” value was 10.7 ± 0.4.
With “TTTTTTTTTTTTTGGGGTACATTTTAATTAATATTA [XGTACX_site4866]” the “gcPBM binding intensity (ln)” value was 11.4 ± 0.86.
“AATTTTGAGATGTGGTGTACACAAAATTAGTTAGAC [XGTACX_site7033]” was tested, and the “gcPBM binding intensity (ln)” value was 11.7 ± 0.98.
For “TATAATATTCCTTTTTAACACACATATGAACAAATA [CACACA_site7932]”, the “gcPBM binding intensity (ln)” value was 10.1 ± 0.18.
“TATGTGAATATAATCACACACAATACGGAAAGAGAC [CACACA_site7311]” was tested, and the “gcPBM binding intensity (ln)” value was 10.7 ± 0.39.
For “ATATATTATTATAACTGTACTTTTTTTGTGGTTAAT [XGTACX_site8266]”, the “gcPBM binding intensity (ln)” value was 11.5 ± 0.83.
With “ACTTTTTTAATGTTACGTACACATAAATAATAATTA [XGTACX_site8092]” the “gcPBM binding intensity (ln)” value was 11.6 ± 0.9.
For “ACCCAAGAGAAAAGAGAAAGAAATATGTGTATATTG [GTGCAC_negctrl_site214]”, the “gcPBM binding intensity (ln)” value was 9.92 ± 0.042.
With “CTTAAAATGATAATATGTACACATAAATAATATATA [XGTACX_site8330]” the “gcPBM binding intensity (ln)” value was 11.5 ± 0.76.
With “TCTGTAGTTTTTTACAGTACTTTTAGGTAATACATA [XGTACX_site7417]” the “gcPBM binding intensity (ln)” value was 11 ± 0.79.
For “TATATTATGACCACCACACACCTATACACATAACAT [CACACA_site7199]”, the “gcPBM binding intensity (ln)” value was 11.4 ± 0.91.
For “AATTTCATTTTTAGAAGTACATTTATATTAAAAATC [XGTACX_site2888]”, the “gcPBM binding intensity (ln)” value was 11.2 ± 0.95.
“AGATAAGATATATACACACACATAAATACGTACAAA [CACACA_site6639]” was tested, and the “gcPBM binding intensity (ln)” value was 11.6 ± 0.78.
With “TGATAACCTCACAAATGTACGTACGGGGCTAGCATT [XGTACX_site4157]” the “gcPBM binding intensity (ln)” value was 11.4 ± 0.78.
“ATAATTATATATATATGTACATATTATATATATATA [XGTACX_site4526]” was tested, and the “gcPBM binding intensity (ln)” value was 11.2 ± 0.77.
With “AAGGTATAATATATTTGTACATATACATTTTTGAAT [XGTACX_site6493]” the “gcPBM binding intensity (ln)” value was 10.9 ± 0.61.
For “TAATATTCAATTATACGTACACATATATATATATAT [XGTACX_site4245]”, the “gcPBM binding intensity (ln)” value was 11.8 ± 1.1.
